In PubChem BioAssay (NCI):
Compounds without any hit were thinned out: in the full panel of roughly 83,000, 20% have a hit.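 Activity criterion: percent growth below 10, measured after cells in 96-well plates were exposed to a single compound concentration for 48 hours.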 Activity calls are given as the source filed them.

How the values were obtained:
Assay in all cases: NCI-60 one-dose screen, 48 h (100 = growth as untreated, 0 = no growth, -100 = all killed)
Settings in all cases: 10 µM
[1] = tested on: EKVX NSCLC
[2] = tested on: SN12C renal
[3] = tested on: UO-31 renal
[4] = tested on: TK-10 renal
[5] = tested on: ACHN renal
[6] = tested on: A498 renal
[7] = tested on: CCRF-CEM leukemia
[8] = tested on: MOLT-4 leukemia
[9] = tested on: CAKI-1 renal

Measured: growth

CN1C(C(=O)Nc2ccccn2)=C(O)c2sc(Cl)cc2S1(=O)=O
inactive: [1] 102% | [2] 103% | [3] 78.8% | [4] 104% | [5] 100% | [6] 90.1% | [7] 87.4% | [8] 110%

CCCCCOC(=O)Nc1nc(=O)n(C2O[C@H](C)[C@@H](O)[C@H]2O)cc1F (stereo not given in full)
inactive: [1] 99.2% | [2] 99.5% | [3] 82.1% | [4] 98.5% | [5] 99.6% | [6] 82.3% | [7] 96.7% | [8] 103%

CC(C)(C)c1ccc(S(=O)(=O)N[C@H]2CC[C@H]3[C@@H]4CCc5cc(OS(=O)(=O)O)ccc5[C@H]4CC[C@]23C)cc1
inactive: [2] 27.4% | [3] 17% | [5] 33.4% | [9] 41.5% | [6] 28.1% | [8] 15.2%

C[C@@H](O)[C@H]1C(=O)N2C(C(=O)O)=C(SC3CN[C@H](C(=O)N(C)C)C3)[C@H](C)[C@H]12 (stereo not given in full)
inactive: [1] 104% | [2] 99.5% | [3] 78.7% | [4] 106% | [5] 96.9% | [9] 95.2% | [6] 88.8% | [8] 116%
active: [7] -40.1%

C[N+]1(CCCCC[N+]2(C)CCCC2)CCCC1
inactive: [1] 80% | [2] 62.4% | [3] 78.5% | [4] 108% | [5] 97.2% | [9] 78.6% | [6] 108% | [7] 67.5% | [8] 91%

C[C@@H](O)[C@H]1C(=O)N2C(C(=O)O)=C(SCCN=CN)C[C@H]12
active: [1] 7.62% | [2] 2.27% | [3] -50.4% | [4] -0.459% | [5] -30.6% | [9] -28.2% | [6] -36.4% | [7] 4.2% | [8] -13.9%

Cc1ccccc1N1C(=O)c2cc(S(N)(=O)=O)c(Cl)cc2NC1C (stereo not given)
inactive: [1] 111% | [2] 108% | [3] 82.8% | [4] 104% | [5] 108% | [9] 103% | [6] 108% | [7] 103% | [8] 84.9%

CC(C)(C)c1ccc(S(=O)(=O)N[C@H]2CC[C@H]3[C@@H]4CCc5cc(O)ccc5[C@H]4CC[C@]23C)cc1
inactive: [2] 28.4% | [3] 25.1% | [4] 67.5% | [5] 35.2% | [9] 38.9% | [6] 33.6% | [8] 16.8%

Cc1nc2n(c(=O)c1CCN1CCC(c3noc4cc(F)ccc34)CC1)CCC[C@@H]2O
inactive: [1] 92.8% | [2] 101% | [3] 80% | [4] 109% | [5] 95.9% | [9] 102% | [6] 80.5% | [8] 96.9%
active: [7] -3.98%

Nc1nc(Cn2c(-c3nonc3N)nc3ccccc32)nc(N2CCCCC2)n1
inactive: [2] 98.2% | [4] 109% | [5] 95.3% | [9] 85.8% | [6] 88.6% | [7] 85.7% | [8] 83.2%

C[C@]12CCC3c4ccc(O)cc4C[C@@H](CCCCCCCCCS(=O)CCCC(F)(F)C(F)(F)F)C3C1CC[C@@H]2O (stereo not given in full)
inactive: [1] 64.8% | [2] 93.7% | [3] 62.7% | [4] 93% | [5] 74.3% | [9] 59.2% | [6] 84.6% | [7] 73.6% | [8] 39.6%

C[C@]12CC[C@@H]3c4ccc(OS(=O)(=O)O)cc4CC[C@H]3[C@@H]1CC[C@@H]2NS(=O)(=O)c1ccc(-c2ccccc2)cc1
inactive: [2] 68.7% | [3] 40.8% | [4] 93.3% | [5] 47.7% | [9] 66.2% | [6] 85.1% | [8] 31.4%

O=C1/C(=C/c2cccc(F)c2)Cc2ccccc21
inactive: [2] 98.6% | [3] 92.8% | [4] 94.2% | [5] 102% | [9] 82.9% | [8] 112%

CSc1ccc(-c2cc(-c3ccc(NC(=O)CCCN4CCCC4)cc3)nc(-c3ccc(NC(=O)CCCN4CCCC4)cc3)c2)cc1
inactive: [2] 77.8% | [3] 84.9% | [4] 73.8% | [5] 86.1% | [9] 83.6% | [6] 74.2%
active: [8] 4.93%

CC(C)(C)c1ccc(S(=O)(=O)N[C@H]2CC[C@H]3[C@@H]4CCc5cc(O)c([N+](=O)[O-])cc5[C@H]4CC[C@]23C)cc1
inactive: [2] 71.8% | [3] 35.2% | [4] 90.6% | [5] 30% | [9] 46.3% | [6] 75.8% | [8] 78.5%

CN1CCN(c2cc3c(cc2F)c(=O)c(C(=O)O)cn3-c2ccc(F)cc2)CC1
inactive: [1] 108% | [2] 97.3% | [3] 68.7% | [4] 103% | [5] 95.1% | [9] 94.7% | [6] 86.8% | [7] 102% | [8] 84.2%

CN1CCN(C2=Nc3ccccc3Oc3ccc(Cl)cc32)CC1
inactive: [1] 107% | [2] 100% | [3] 77.1% | [4] 89.7% | [5] 93.6% | [9] 81.5% | [6] 81.3% | [7] 99.6% | [8] 80.3%

COc1cc(N)c2ncccc2c1SC
inactive: [1] 86% | [2] 105% | [5] 104% | [9] 99.2% | [6] 71.8% | [7] 98.5% | [8] 101%

Nc1nc(-c2ccc(Cl)cc2)cc(-c2cc3ccccc3oc2=O)n1
inactive: [1] 86.2% | [2] 98.5% | [3] 69% | [4] 95.7% | [5] 92.5% | [9] 84.1% | [6] 99.5% | [7] 103% | [8] 93.8%

Clc1ccc2c(c1)C(N1CCNCC1)=Nc1ccccc1O2
inactive: [1] 64.6% | [2] 57.8% | [3] 28.3% | [4] 64.9% | [5] 46% | [9] 36.5% | [6] 25.2% | [7] 58.5% | [8] 20%
